Many of the other results were omitted from the sample, so hits are more common in it than they were.
Pf Dd2 inh – qHTS Primary assay for Inhibitors of Plasmodium falciparum Dd2 growth in vitro; AID 1347417, 2020; Potency, µM (top dose mostly 28.9 µM), usual class: inhibitors; 4.3% of 120,000 active; P. falciparum Dd2 growth, SYBR Green, 72 h; active = well fitted inhibition curve with a large enough effect; note: nearly all actives have a fitted effect of over 65% in size
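Infected erythrocytes (Dd2, 0.3% parasitemia, 2.5% hematocrit final) are added to compound in RPMI-1640/Albumax II medium, grown 72 h at 37C in low oxygen, then lysed with saponin/Triton-X containing SYBR Green and read by fluorescence.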
Numbers stand for hits; . = inactive; [ ] = remark or other dose.

SMILES	Pf Dd2 inh
CN(CC1CCN(CCc2cccc(F)c2)CC1)C(=O)COc1cccnc1	.
Cc1cnc(C(=O)N2CCOc3ccc(CCC(N)=O)cc3C2)cn1	.
CCOc1ccc(-c2cc3c(=O)n(CCNC(=O)c4ccc[nH]4)ccn3n2)cc1	.
C#CC(C)(C)NS(=O)(=O)c1cc(-c2nnc(Nc3ccc(C)cc3)c3ccccc23)ccc1C	5.01µM
COc1ccc(CC(=O)N2C[C@H](c3nc(-c4cccnc4)no3)[C@@H](C)C2)cc1	.
COCCN1C(=O)c2cccn2CC1CNC(=O)c1ccc(C)nc1 (stereo not given)	.
COCc1nc(-c2ccc(OC3CCN(C(=O)Cc4c[nH]c5ccccc45)C3)cc2)no1 (stereo not given)	.[5.79 µM]
COc1ccccc1Cn1c(CNS(=O)(=O)c2ccc(C(C)C)cc2)nc2cccnc21	.
CCc1nc(-c2c3n(c(=O)n(CC(=O)Nc4ccccc4CC)c2=O)CCCCC3)no1	.
COc1ccccc1/C=C/CN1CCCC(CCC(=O)Nc2ccccc2F)C1 (stereo not given)	8.9µM
Cn1cnc(S(=O)(=O)N2CCC(Cc3nncn3-c3ccccc3)CC2)c1	.
O=C1CCN(C(=O)C2CCN(C(=O)C3CCCC3)CC2)CCCCCCN1	.
Cc1cc(=O)c(C(=O)N2CCC3(CC2)CC(C(=O)O)N(C)C3)c(C)[nH]1 (stereo not given)	.
O=C(Cn1cccc1-c1nc(-c2ccc(F)cc2)no1)NCc1ccc(F)cc1	.
CC(C)c1nc2nccc(-c3ccsc3)n2n1	.
CN1CC(=O)N(C2CCCNCC2)Cc2c1ncnc2N1CCSCC1 (stereo not given)	.
CC(C)(Oc1ccc2c(c1)CCC2)C(=O)N1CCC2(CCCNC2=O)C1 (stereo not given)	.
COc1ccc(CN2CCN3C(=O)N(Cc4ccccc4)C[C@H]3C2)cc1	.
CCCN1CCC2(CCN(C(=O)COC)CC2)Oc2ccccc21	.
Cc1ccc(C(=O)N2CCn3c(nnc3-c3ccccc3)C2)cc1	.
c1ccc(CN2CCC[C@H]2c2nc(-c3ccnc(N4CCOCC4)c3)no2)cc1	12.6µM
COCc1nc(C2CCN(C(=O)c3cccnc3)C2)no1 (stereo not given)	.
COc1ccc([C@H]2C[C@@H](O)[C@@H](O)[C@@H]2NS(=O)(=O)c2ccc(C(F)(F)F)cc2)cc1	.
CCCn1cc(S(=O)(=O)c2cc(C)ccc2C)c(=O)c2cc(F)c(N3CCOCC3)cc21	.
CCOc1ccc(NC(=O)c2c(NCc3cccnc3)sc3c2CCC(C)C3)cc1 (stereo not given)	.
SMILES	Pf Dd2 inh
COc1ccccc1CC(=O)N[C@@H]1CN(C)C[C@H]1CN(C)C	.
Cc1ccccc1Nc1c(-c2ccc(O)cc2)nc2c(C)cccn12	11µM
O=C(NCc1ccc(F)cc1)c1csc(N2CCN(c3ccccc3F)CC2)n1	.
O=C1CCCN1CCCN1C(=O)[C@@H]2C[C@@H](O)CN2C2(CN(Cc3ccc(Cl)cc3)C2)C1=O	.
CN(C)CCNC(=O)c1nc2nc(-c3ccccc3)c(Nc3ccc(F)cc3)cc2n1C	7.08µM
Cn1nc(C2CCN(C(=O)COc3ccc(F)cc3)CC2)c2c1CCOC2	.[5.79 µM]
COc1ccccc1NC(=O)NCc1cccn1Cc1ccccc1	.
CCCCCOc1ccc(C2c3c(oc4ccccc4c3=O)C(=O)N2c2nc(C)c(C)s2)cc1OCC (stereo not given)	.
COc1ccc(-c2nc(CSCC(=O)N3CCN(c4ccccc4F)CC3)c(C)o2)cc1	6.3µM
CCOc1ccc(-n2c(-c3ccccc3)c(C)n3c4c(=O)n(C)c(=O)n(C)c4nc23)cc1	.
CCNC(=O)N1CCC(Oc2ccccc2)C1 (stereo not given)	.
O=C(c1cnccn1)N1CCC(Oc2cccnc2)C1 (stereo not given)	.
Cc1cccc(-n2ncc(C(=O)N3CCN(C(=O)c4ccco4)CC3)c2C2CCN(C(=O)OC(C)(C)C)CC2)c1	.
COc1cc(NC(=O)CSc2nc3ccccc3nc2Cc2ccccc2OC)cc(OC)c1	.
CC(=O)Nc1ccc2c(c1)S(=O)(=O)N=C(CC(C)C)N2CC(C)C	3.98µM
CCOc1cccc(CNC(=O)c2noc(-c3ccc(F)cc3)n2)c1	.
O=C(NC1CCCCCCC1)C1CCCN(c2cnn(Cc3ccccc3)c(=O)c2)C1 (stereo not given)	.
O=C(NCC1Cn2cccc2CN1Cc1ccccc1)c1n[nH]c2ccccc12 (stereo not given)	12.6µM
CCc1nc2ccc(C(=O)N3CCN(c4ccccc4F)CC3)cc2nc1CC	2.82µM
CCN1CCC(N2CC[C@@H]3C(=O)NCCCCCCN(Cc4ccncc4)[C@@H]3C2)CC1	.
Cc1ccc2c(c1)c(=O)c(C(=O)c1ccncc1)cn2CC(=O)Nc1ccccc1Cl	.
O=C(O)c1cc2c(s1)CCN(C(=O)c1ccc(F)cc1)C2	.
CCOc1ccccc1NC(=O)CSc1nc2c(c(=O)[nH]1)CCC2	.
CCN1C(=O)C2CC3(CCN(C(=O)NC)CC3)CN2C1=O (stereo not given)	.

Screening data (PubChem BioAssay)
